Measured values reported in PubChem BioAssay AID1159580 (chemical genetic matrix, 2015).
About 2,000 (36%) of roughly 5,500 compounds were called active. Not shown: some 18% with an inconclusive outcome. No stated cut-off is given here; in the data, active means normalized growth mostly below about 0.91 (no sharp cut-off); inconclusive means no clear call, values can overlap the other calls; inactive means mostly above about 0.92. The list shows a part of the results.

Assay: chemical genetic growth profiling, strain panel (AID 1159580);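 further: tested at 20 µM; growth read once vehicle control cultures reached saturation at 30 °C; 1 = growth at the plate median or of vehicle wells; lower values mean less growth of the strain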
Details: growth OD

Measured: normalized growth

Cc1[nH]c2ccccc2c1CN(C)C
inactive: S. cerevisiae deletion strains, locus YJR075W, strain HOC1, active compounds read low 1.03 | S. cerevisiae deletion strains, locus YKL009W, strain mrt4, active compounds read low 0.974 | S. cerevisiae deletion strains, locus YKL068W, active compounds read low 1.01 | S. cerevisiae deletion strains, locus YKL085W, strain MDH1 (second series), active compounds read low 0.997 | S. cerevisiae deletion strains, locus YKL085W, strain MDH1, active compounds read low 0.997 | S. cerevisiae deletion strains, locus YKL160W, strain elf1, active compounds read low 1.01 | S. cerevisiae deletion strains, locus YKL190W, strain CNB1, active compounds read low 1.02 | S. cerevisiae deletion strains, locus YKR001C, strain vps1, active compounds read low 1.01 | S. cerevisiae deletion strains, locus YKR026C, strain gcn3, active compounds read low 1.02 | S. cerevisiae deletion strains, locus YKR091W, strain srl3, active compounds read low 1.01 | S. cerevisiae deletion strains, locus YLL001W, strain dnm1, active compounds read low 1.01 | S. cerevisiae deletion strains, locus YLL026W, active compounds read low 1.02 | S. cerevisiae deletion strains, locus YLL041C, strain sdh2, active compounds read low 1.01 | S. cerevisiae deletion strains, locus YLR027C, strain aat2, active compounds read low 1.01 | S. cerevisiae deletion strains, locus YLR039C, strain RIC1, active compounds read low 1.1 | S. cerevisiae deletion strains, locus YLR058C, strain SHM2, active compounds read low 1.03 | S. cerevisiae deletion strains, locus YLR102C, strain apc9, active compounds read low 1 | S. cerevisiae deletion strains, locus YLR113W, strain HOG1, active compounds read low 1 | S. cerevisiae deletion strains, locus YLR221C, strain rsa3, active compounds read low 1.01 | S. cerevisiae deletion strains, locus YLR258W, strain gsy2, active compounds read low 1 | S. cerevisiae deletion strains, locus YLR262C, strain YPT6 (second series), active compounds read low 1.01 | S. cerevisiae deletion strains, locus YLR262C, strain YPT6, active compounds read low 1.05 | S. cerevisiae deletion strains, locus YLR268W, strain sec22, active compounds read low 0.979 | S. cerevisiae deletion strains, locus YLR320W, strain mms22, active compounds read low 1.04 | S. cerevisiae deletion strains, locus YLR330W, strain CHS5, active compounds read low 1 | S. cerevisiae deletion strains, locus YLR342W, strain FKS1 (second series), active compounds read low 1.02 | S. cerevisiae deletion strains, locus YLR342W, strain FKS1, active compounds read low 1.01 | S. cerevisiae deletion strains, locus YLR357W, strain rsc2, active compounds read low 1 | S. cerevisiae deletion strains, locus YLR370C, strain arc18, active compounds read low 1.03 | S. cerevisiae deletion strains, locus YLR371W, strain rom2, active compounds read low 1.01 | S. cerevisiae deletion strains, locus YLR384C, strain iki3, active compounds read low 1.03 | S. cerevisiae deletion strains, locus YLR418C, strain cdc73, active compounds read low 0.983 | S. cerevisiae deletion strains, locus YML016C, strain PPZ1, active compounds read low 0.996 | S. cerevisiae deletion strains, locus YML032C, strain rad52, active compounds read low 0.981 | S. cerevisiae deletion strains, locus YML120C, strain ndi1, active compounds read low 1.01 | S. cerevisiae deletion strains, locus YML124C, strain tub3, active compounds read low 0.991 | S. cerevisiae deletion strains, locus YMR058W, strain fet3, active compounds read low 1.02 | S. cerevisiae deletion strains, locus YMR078C, strain ctf18, active compounds read low 0.991 | S. cerevisiae deletion strains, locus YMR125W, strain sto1, active compounds read low 1.01 | S. cerevisiae deletion strains, locus YMR129W, active compounds read low 1.02 | S. cerevisiae deletion strains, locus YMR205C, strain PFK2, active compounds read low 1.06 | S. cerevisiae deletion strains, locus YMR223W, strain ubp8, active compounds read low 0.977 | S. cerevisiae deletion strains, locus YMR231W, strain pep5, active compounds read low 1.02 | S. cerevisiae deletion strains, locus YMR263W, strain SAP30, active compounds read low 1.02 | S. cerevisiae deletion strains, locus YMR307W, strain GAS1, active compounds read low 1.15 | S. cerevisiae deletion strains, locus YNL067W, strain RPL9B, active compounds read low 1.02 | S. cerevisiae deletion strains, locus YNL071W, strain lat1, active compounds read low 1.01 | S. cerevisiae deletion strains, locus YNL128W, strain TEP1, active compounds read low 1 | S. cerevisiae deletion strains, locus YNL183C, strain NPR1, active compounds read low 0.94 | S. cerevisiae deletion strains, locus YNL209W, strain ssb2, active compounds read low 1.04 | S. cerevisiae deletion strains, locus YNL233W, strain BNI4, active compounds read low 1.05 | S. cerevisiae deletion strains, locus YNL248C, strain rpa49, active compounds read low 1.02 | S. cerevisiae deletion strains, locus YNL250W, strain rad50, active compounds read low 0.98 | S. cerevisiae deletion strains, locus YNL271C, strain bni1, active compounds read low 0.995 | S. cerevisiae deletion strains, locus YNL298W, strain CLA4, active compounds read low 0.985 | S. cerevisiae deletion strains, locus YNL307C, strain MCK1, active compounds read low 1 | S. cerevisiae deletion strains, locus YNL322C, strain KRE1 (second series), active compounds read low 1.02 | S. cerevisiae deletion strains, locus YNR049C, strain mso1, active compounds read low 1.03 | S. cerevisiae deletion strains, locus YNR052C, strain pop2, active compounds read low 0.994 | S. cerevisiae deletion strains, locus YOL012C, strain htz1 1.39 | S. cerevisiae deletion strains, locus YOL147C, strain pex11, active compounds read low 0.993 | S. cerevisiae deletion strains, locus YOR001W, strain rrp6, active compounds read low 1.02 | S. cerevisiae deletion strains, locus YOR061W, strain CKA2, active compounds read low 1.02 | S. cerevisiae deletion strains, locus YOR069W, strain VPS5, active compounds read low 0.995 | S. cerevisiae deletion strains, locus YOR070C, strain gyp1, active compounds read low 1.02 | S. cerevisiae deletion strains, locus YOR080W, strain dia2, active compounds read low 1.03 | S. cerevisiae deletion strains, locus YOR083W, strain WHI5, active compounds read low 1.01 | S. cerevisiae deletion strains, locus YOR106W, strain vam3, active compounds read low 1.04 | S. cerevisiae deletion strains, locus YOR136W, strain idh2, active compounds read low 0.975 | S. cerevisiae deletion strains, locus YOR144C, strain elg1, active compounds read low 0.999 | S. cerevisiae deletion strains, locus YOR184W, strain ser1, active compounds read low 1.02 | S. cerevisiae deletion strains, locus YOR231W, strain MKK1, active compounds read low 0.987 | S. cerevisiae deletion strains, locus YOR265W, strain rbl2, active compounds read low 1.02 | S. cerevisiae deletion strains, locus YOR270C, strain vph1, active compounds read low 1.07 | S. cerevisiae deletion strains, locus YOR290C, strain snf2, active compounds read low 1.01 | S. cerevisiae deletion strains, locus YOR316C, strain cot1, active compounds read low 0.992 | S. cerevisiae deletion strains, locus YPL051W, strain arl3, active compounds read low 1.03 | S. cerevisiae deletion strains, locus YPL055C, strain LGE1, active compounds read low 1.06 | S. cerevisiae deletion strains, locus YPL078C, strain atp4, active compounds read low 1 | S. cerevisiae deletion strains, locus YPL106C, strain sse1, active compounds read low 1.04 | S. cerevisiae deletion strains, locus YPL240C, strain hsp82, active compounds read low 1.01 | S. cerevisiae deletion strains, locus YPL256C, strain CLN2, active compounds read low 0.991 | S. cerevisiae deletion strains, locus YPR119W, strain clb2, active compounds read low 0.992 | S. cerevisiae deletion strains, locus YPR141C, strain kar3, active compounds read low 1 | S. cerevisiae deletion strains, locus YPR163C, strain tif3, active compounds read low 0.996 | S. cerevisiae deletion strains, locus YPR167C, strain met16, active compounds read low 0.988 | S. cerevisiae deletion strains, strain wtn01, active compounds read low 0.966 | S. cerevisiae strains, strain wild type, active compounds read low 1.03
